Compound activity deposited in PubChem BioAssay by National Center for Advancing Translational Sciences (NCATS).
In the library only some 10% were active in any assay of this set; here they are far more common.
G9a block = G9a (human) methyltransferase inhibition; actives 8.8% (n = 350,000); G9a H3K9 monomethylation, AlphaScreen, 2 h; AID 504332; Q96KQ7; Potency, µM (series often up to 102 µM), actives largely listed as inhibitors; also: nearly all actives have a fitted effect of over 75% in size
Target sequence (Q96KQ7 913-1193 limits assumed): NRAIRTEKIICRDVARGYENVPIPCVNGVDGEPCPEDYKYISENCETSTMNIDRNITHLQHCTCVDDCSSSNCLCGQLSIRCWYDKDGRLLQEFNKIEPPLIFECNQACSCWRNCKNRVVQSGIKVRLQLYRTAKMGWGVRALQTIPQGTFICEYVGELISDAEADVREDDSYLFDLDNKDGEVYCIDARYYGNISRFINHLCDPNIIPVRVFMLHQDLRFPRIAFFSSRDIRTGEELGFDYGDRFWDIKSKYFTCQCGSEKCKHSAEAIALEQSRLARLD
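Quantitative HTS format: methyltransferase activity on a biotin-tagged H3K9 peptide is measured by AlphaScreen, using a rabbit anti-monomethyl-H3K9 antibody with streptavidin donor and anti-IgG acceptor beads. Final levels are 20 nM enzyme, 500 nM peptide, 20 uM SAM; 2 h RT.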
HP1b chromo inh = inhibitors of HP1-beta chromodomain binding to methylated histone tails; AlphaScreen HP1-beta / biotin-H3K9me3 peptide binding; Potency, µM (top dose mostly 114 µM), most hits filed as inhibitors; actives 0.56% (n = 390,000); also: nearly all actives have a fitted effect of over 70% in size
Target sequence (P83916 whole entry, looked up): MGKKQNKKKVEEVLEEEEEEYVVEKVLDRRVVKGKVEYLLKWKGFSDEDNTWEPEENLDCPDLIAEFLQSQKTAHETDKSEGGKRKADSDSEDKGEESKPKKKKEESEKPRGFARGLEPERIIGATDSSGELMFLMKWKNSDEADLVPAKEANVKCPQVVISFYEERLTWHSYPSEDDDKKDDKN
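AlphaScreen: HP1-beta (50 nM) preformed 30 min with biotin-H3(1-18)K9me3 peptide (50 nM) in PBS pH 7.4, 0.01% Tween-20. Compound added for 30 min at RT, then streptavidin donor/nickel chelate acceptor beads (10 ug/mL) for 30 min.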
GLS inh = blocks human kidney-isoform glutaminase activity; Potency, µM (titrated, usually from 45.5 µM), hits mostly inhibitors; actives 0.21% (n = 410,000); GLS enzymatic activity, qHTS titration; O94925
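Read-out is an Amplex red fluorescence increase coupled through glutamate oxidase and HRP, measured before and after 30 min room-temperature incubation. hKGA is in 45 mM KH2PO4 (pH 8.2) with 0.02% Tween-20; glutamine added as 1mM solution.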
BAZ2B inh = BAZ2B (human) inhibition | Q9UIF8 | AlphaScreen BAZ2B-H3K14Ac peptide displacement | Potency, µM (highest dose often 114 µM), actives largely listed as inhibitors | actives 4.4% (n = 360,000) | AID 504333; also: nearly all actives have a fitted effect of over 60% in size
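Inhibition is scored as reduced AlphaScreen emission. The BAZ2B/b-H3(5-23)K14Ac complex (50 nM each) in PBS pH 7.4, 0.01% Tween-20 meets compound (up to 110 uM) for 30 min at RT before bead addition.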
L3MBTL1 block = L3MBTL1 (human) inhibition. actives 0.66% (n = 230,000). Q9Y468. Potency, µM (highest dose often 57.1 µM), most hits filed as inhibitors. AlphaScreen L3MBTL1–H3K9me1 peptide binding. AID 485360; also: nearly all actives have a fitted effect of over 60% in size
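L3MBTL1 50 nM + b-AHA-H3(1-15)K9me1 75 nM, 30 min RT; compound added, 30 min RT; streptavidin donor/Ni-chelate acceptor beads 10 ug/mL each final, 30 min RT dark; AlphaScreen read.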
JMJD2A Tudor = JMJD2A Tudor domain (human) inhibition. O75164. AlphaScreen JMJD2A-Tudor / H3K4me3 peptide binding. Potency, µM (top dose mostly 114 µM), most hits filed as inhibitors. actives 4.4% (n = 390,000). AID 504339; also: nearly all actives have a fitted effect of over 50% in size
A number is an active result; [ ] = remark or other dose. Calls follow the shape of the dose curve; as a rule, active = well fitted curve in the direction sought with a large enough effect; inconclusive = small, poorly fitted or top-dose-only effect, or another doubt; inactive = no such curve, though single readings can be large; an effect the other way counts as inactive or inconclusive.

How did CCOc1ccc(NC(=O)CNS(=O)(=O)c2ccc(Br)s2)cc1 do in these assays?
G9a block: inactive; HP1b chromo inh: inactive; GLS inh: inactive; BAZ2B inh: inactive; JMJD2A Tudor: inactive

What do the screens show for `Cc1cccc(NC(=O)Cn2c(=O)n(Cc3nc(-c4ccccc4)no3)c(=O)c3ccccc32)c1`?
G9a block: inactive; HP1b chromo inh: inactive; GLS inh: inactive; BAZ2B inh: inconclusive; JMJD2A Tudor: inactive

How did O=[N+]([O-])c1ccc(COc2cccc(CNc3ccc(Br)cc3)c2)cc1 do in these assays?
G9a block: 44.7µM; HP1b chromo inh: inactive; GLS inh: inactive; BAZ2B inh: inactive; L3MBTL1 block: inactive; JMJD2A Tudor: inactive

What do the screens show for `O=C(Nc1nnc(C2CC2)o1)c1ccc(S(=O)(=O)N2CCCc3ccccc32)cc1`?
G9a block: inactive; HP1b chromo inh: inactive; GLS inh: inactive; BAZ2B inh: 50µM; L3MBTL1 block: inactive; JMJD2A Tudor: inactive

What do the screens show for `CCS(=O)(=O)c1nc(S(=O)(=O)c2ccc(Cl)cc2)c(N2CCc3ccccc3C2)s1`?
G9a block: 8.9µM; HP1b chromo inh: inactive; GLS inh: inactive; BAZ2B inh: inactive; L3MBTL1 block: inactive; JMJD2A Tudor: inactive

Results for CCOc1ccc(NCc2cccn2-c2nnc(N3CCC(C(=O)NCCCN4CCCCC4CC)CC3)s2)cc1 (configuration not stated) ?
G9a block: 50µM; HP1b chromo inh: inactive; GLS inh: inactive; BAZ2B inh: inconclusive; JMJD2A Tudor: 28µM

How did CCOc1ccccc1NC(=O)C1CCCN(c2ncnc3onc(-c4ccc(F)cc4)c23)C1 (configuration not stated) do in these assays?
G9a block: inactive; HP1b chromo inh: inactive; GLS inh: inactive; BAZ2B inh: inactive; JMJD2A Tudor: inactive

What do the screens show for `COc1ccc(Cn2c(O)c(C=Nc3ccccc3C(=O)O)c3ccccc3c2=O)cc1`?
HP1b chromo inh: inactive; GLS inh: inactive; BAZ2B inh: 79µM; L3MBTL1 block: inactive; JMJD2A Tudor: inactive

What do the screens show for `S=c1[nH]nc(C2CCCCC2)n1/N=C/c1c(Cl)cccc1Cl`?
G9a block: 3.5µM; HP1b chromo inh: inactive; GLS inh: inconclusive; BAZ2B inh: inactive; JMJD2A Tudor: inactive

How did CN(C)c1ccc(C(CNS(=O)(=O)c2ccc(Cl)cc2)N2CCCC2)cc1 (configuration not stated) do in these assays?
G9a block: inconclusive; HP1b chromo inh: inconclusive; GLS inh: inactive; BAZ2B inh: 32µM; JMJD2A Tudor: 50µM

What do the screens show for `COCCCn1c(=O)c2ccccc2n2c(=S)[nH]nc12`?
G9a block: 8.9µM; HP1b chromo inh: inconclusive; GLS inh: inactive; BAZ2B inh: inactive; JMJD2A Tudor: 10µM

Results for CCCC(=O)Nc1nc(-c2ccc(OC)cc2)cs1 ?
G9a block: inactive[12.7 µM]; HP1b chromo inh: inactive; GLS inh: inactive; BAZ2B inh: inactive; JMJD2A Tudor: inactive

Results for COc1ccc(OCc2ccc(-c3nc(C#N)c(N4CCC(C)CC4)o3)o2)cc1 ?
G9a block: 3.55µM; HP1b chromo inh: inconclusive; GLS inh: inactive; BAZ2B inh: 3.55µM; JMJD2A Tudor: inconclusive

Results for Cc1ccc2nc(N(Cc3cccnc3)C(=O)c3ccco3)sc2c1 ?
G9a block: inactive; HP1b chromo inh: inactive; GLS inh: inactive; BAZ2B inh: inactive; JMJD2A Tudor: inactive

Results for Cc1ccc(-n2c(CCc3ccccc3)nnc2SCC(=O)NCc2ccccc2)cc1C ?
G9a block: inactive; HP1b chromo inh: inactive; GLS inh: inactive; BAZ2B inh: inactive; JMJD2A Tudor: inactive

How did Cc1cc2c(s1)c1cnn(Cc3cccc(C)c3F)c(=O)c1n2C do in these assays?
JMJD2A Tudor: inactive

Results for O=C(NNC(=O)c1cccc(-n2cccc2)c1)c1ccc(F)cc1 ?
G9a block: inactive[12.7 µM]; HP1b chromo inh: inactive; GLS inh: inactive; BAZ2B inh: 40µM; L3MBTL1 block: 22µM; JMJD2A Tudor: inconclusive

What do the screens show for `N=c1c(C(=O)NCC2CCCO2)cc2c(=O)n3ccccc3nc2n1CCCO` (configuration not stated)?
G9a block: inactive; HP1b chromo inh: inactive; GLS inh: inactive; BAZ2B inh: inactive; JMJD2A Tudor: inactive

How did CC(C)(C)OC(=O)N1CCC(c2c(C(=O)N3CCN(c4ccccn4)CC3)cnn2-c2cccc(F)c2)CC1 do in these assays?
G9a block: inactive; HP1b chromo inh: inactive; GLS inh: inactive; BAZ2B inh: inactive; JMJD2A Tudor: inactive

How did O=C(Nc1c2c(nn1-c1ccc(Cl)cc1)CS(=O)(=O)C2)c1cccc(Cl)c1 do in these assays?
G9a block: inactive; HP1b chromo inh: inactive; GLS inh: inactive; BAZ2B inh: inactive; JMJD2A Tudor: inactive

Results for IC(I)I ?
G9a block: 14µM; GLS inh: inactive

What do the screens show for `CN1CCc2c(sc(/N=C/c3c[nH]c4ccccc34)c2C(N)=O)C1`?
G9a block: 45µM; HP1b chromo inh: inactive; GLS inh: inconclusive; BAZ2B inh: inactive; L3MBTL1 block: inactive; JMJD2A Tudor: inconclusive

What do the screens show for `CCN(CC)C(=O)c1sc2nc(N3CCOCC3)c3c(c2c1N)CCCC3`?
G9a block: 8.9µM; HP1b chromo inh: inactive; GLS inh: inactive; BAZ2B inh: inactive; JMJD2A Tudor: inconclusive

Results for COc1cccc(SCC(=O)N2CCN(c3ccccc3)CC2)c1 ?
G9a block: inactive; HP1b chromo inh: inactive; GLS inh: inactive; BAZ2B inh: inactive; JMJD2A Tudor: inactive

How did Cc1ccc(C)c(N2CCN(C(=O)CN3C(=O)COc4ccc(S(=O)(=O)N5CCCC5)cc43)CC2)c1 do in these assays?
G9a block: inactive; HP1b chromo inh: inactive; GLS inh: inactive; BAZ2B inh: inactive; JMJD2A Tudor: inactive

What do the screens show for `CCC(=O)N1CCc2cc(CNS(=O)(=O)c3ccc(CC(C)C)cc3)ccc21`?
G9a block: inactive; HP1b chromo inh: inactive; GLS inh: inactive; BAZ2B inh: inactive; JMJD2A Tudor: inactive

Results for Cc1ccc(C(=O)CSc2nc(C)cc(C)c2C(=O)Nc2cccc(C)c2)cc1 ?
G9a block: inactive; HP1b chromo inh: inactive; GLS inh: inactive; BAZ2B inh: inactive; JMJD2A Tudor: inactive

Results for CC(/C=C1\SC(=S)N(NS(=O)(=O)c2ccc(C)cc2)C1=O)=C\c1ccccc1 ?
G9a block: 10µM; HP1b chromo inh: inactive; GLS inh: inactive; BAZ2B inh: 35µM; L3MBTL1 block: inactive; JMJD2A Tudor: 56µM

What do the screens show for `O=C(CN1CCN(c2ccc(O)cc2)CC1)Nc1ccc(SC(F)F)cc1`?
G9a block: 2.2µM; HP1b chromo inh: inactive; GLS inh: inactive; BAZ2B inh: inconclusive; L3MBTL1 block: inactive; JMJD2A Tudor: inconclusive
